In the first experiment the target is NKPD1. Description: pooled miR-30 sensor sort-seq; sequence = guide strand. To be noted: shRNA.
The sequence TACTCGTAGAGGCAGTCGCGCT displayed a sensor-assay potency score (higher = more potent) of -1.54.
Same read-out and setting: for TTGTCGCGGAAAACGTCCCAGA the value was -1.15.
The same measure, in the same setting: for TACAACAGGTCGTCGCGGCTCT the value was -0.332; for AAAAGGAACTGCACGTTCCTGC, -0.361; for AGGAACTGCAGCTTGGTGCGGC, -1.31.
Regarding TTACGAACAGGTGCTTGCCCAC, the sensor-assay potency score (higher = more potent) was -0.968.
Same read-out and setting: for TTGAGCGCGCTGACGGCTCGGA the value was -0.211; for TCGCACATGAAACCCAGCTGGC, -0.962.

The target of the next experiment is NLGN1. The experiment is described as above. The note with it: shRNA.
Turning to TTGGTCAACAAGTTCTTTGTAA, the sensor-assay potency score (higher = more potent) is 0.00294.
On the same count and under the same terms, the value for TATCTGAAACATTGCAACCAAC was -1.43; that for TTGTTGTTTGGGATCATCCTGC was 0.229; that for TGAGGTACCAACTCCAACCAGA was 0.0181.
Turning to TTGGTATGAATGAATTTCGTGT, the sensor-assay potency score (higher = more potent) was -0.285.
The sequence TTGTTGTAGAGGTATACTGAGA displayed a sensor-assay potency score (higher = more potent) of -1.34.
For TAACATTATATCATAGTTGAGA, the sensor-assay potency score (higher = more potent) was -0.468.
On the same count and under the same terms, for TTTATTTCACACAATGACCAGT the value was 0.0352; for TAGCATTGGACTAATAGTCATT, -0.504; for TTGCTCGTTGAAAAAGTCCTTT, -0.525.
Still for that read-out and setting: for TAAATTTCCAGTACCTTCCATA the value was -0.487.

The target in the next experiment is NLRP2. Described as above. To be noted: shRNA.
With TTCGTCTTCAATATATACCTGC, the sensor-assay potency score (higher = more potent) was determined as 0.466.
Same read-out and setting: for AAGTCATCTATTTTCAACCTGA the value was 0.0295; for TTCTGTTTTGAAGCGCTCCAGC, -0.763.
The same measure, in the same setting: for TTTTTCTTCTATTTCTTCCAGC the value was -0.106.
On the same count and under the same terms, the value for TTTTTGAACACCACTCTCTGGA was 0.671; that for TATACCTGCACCTATTGTCTTT was -0.461; that for TTCAATATATACCTGCACCTAT was -0.184.
In turn, TTACAGTCTTGTGACCTCGAAG registered a sensor-assay potency score (higher = more potent) of -1.08.
The same measure, in the same setting: the value for TTTCTCAGTATCAATAATCAGT was -0.723; that for TACAACTTATGTCGCATCGCAG was -0.571; that for TTTCTGTAAACGCTTGTGCTTC was -0.408.
For the sequence TATTTCTTTGAACTGAGCCATC, the sensor-assay potency score (higher = more potent) was -1.26.

A further experiment addresses NLRP3. The description is as above. To be noted: shRNA.
For the sequence TTTTGGAACAGGTTCATCCTCA, the sensor-assay potency score (higher = more potent) is -0.144.
Take TTCTCTGTCTGACCCCTCGGGA: the sensor-assay potency score (higher = more potent) is -1.19.
Same read-out and setting: the value for TGTGATGACAACAACACCCGAT was 0.603.
Same read-out and setting: the value for TCAAACAGCAACTCCATCTTAA was -0.477.
On the same count and under the same terms, for TTGTCTAATTCCAACACCTGAA the value was -0.802; for AAGCTGTAGAACTTCTCGCAGT, -0.94; for TTGGCTTTCACTTCAATCCATT, -0.825.
For the sequence TTACAAATAGAGATTCTCGAAA, the sensor-assay potency score (higher = more potent) is -0.224.
Still for that read-out and setting: the value for TAGATCCACATGGTCTGCCTTC was -0.905.
Further: reference of the scale not given here.
